Structures are written as SMILES. Values joined by “and” are separate entries in the source; they are usually repeats but may differ in a detail not shown here. Equal values may be shown once. Compounds without any hit were thinned out: in the full panel of roughly 83,000, 20% have a hit.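 The endpoint reported here, percent growth, reads 100 for growth as untreated, 0 for no net growth and -100 for all cells dead.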 Unmarked numbers belong to inactive results. Active and inactive are the calls of the source. The calls were made as follows: active = growth percent below 10; inactive = the rest.

This assay has as its system HL-60(TB) leukemia. Briefly: NCI-60 one-dose screen, 48 h (100 = growth as untreated, 0 = no growth, -100 = all killed). The note with it: 10 µM unless noted.
For the compound `Cc1nc2c(=O)[nH]c(SCC(=O)Nc3cccc(F)c3)nc2[nH]c1=O`, the growth is 105%.
As for `COc1ccc(/C=C2\C(=O)N=C3N2NC(c2cc(Br)ccc2O)C=C(C)N3c2ccccc2)cc1` (configuration not stated), the figure is 99%.
As for `CS(=O)CC(=N\O)/C(CS(C)=O)=N\O` (configuration not stated), the figure is 101%; as for `O=c1[nH]c(=O)n(C2OC(CO)C(O)C2O)cc1I` (configuration not stated), 77.5% and 86.6%; as for `OCc1c(-c2ccccc2)nc2sccn12`, 130%.
The result for `Cc1cccc2c1NC(=O)C2(c1ccc(O)cc1)c1ccc(O)cc1` reads 83%.
For `CC/C=C\C[C@H]1C/C=C2/C(=O)C=C[C@@H]2C/C=C\CCCC(=O)O1`, the growth was -27.2% (active).
The result for `Cc1ccc(C(=O)NN)cc1` reads 124%; that for `O=C1c2c(c3c4ccc(Br)cc4oc3c3[nH]c4ccccc4c23)C(=O)N1O`, 25%; that for `O=S(=O)(Nc1nccs1)c1ccc(Nc2nc(-c3ccncc3)cs2)cc1`, 98.6%.
As for `CCc1[nH]nc(-c2ccc(OC)cc2)c1-c1ccccc1OCCN(CC)CC`, the figure is 92.8%; as for `O=C(O)C1CSC(c2ccccc2)N1` (configuration not stated), 128%.
Take `COc1cccc(O)c1O`: the growth was 73.6%.
Consider `CCn1nc(-c2ccc(C(=O)OC)cc2)nc2c(=O)n(C)c(=O)nc1-2`, for which the growth is 132%.
As for `COc1cc(OC)cc(-c2cncn2-c2ccc(-c3nc4cc(OC)cc(OC)c4s3)cc2)c1`, the figure is 41%; as for `Oc1cccnc1CN1CCOCC1`, 94% and 88.5%; as for `Nc1c(C(=O)c2ccc(F)cc2)sc2nc3c(cc12)CCCC3`, 70.2%.

(Values after PubChem BioAssay (NCI).)
